# Results published in PubChem BioAssay (EPA / NIEHS).
# Results filed as inconclusive are left out. Activity calls are given as the source filed them. Rule for the calls, unless noted: active = hit-call score of the fitted dose curve at least 0.9, where 1 is the maximum; inactive = score below 0.9.
# Columns and labels:
# [1] = IUF_NPC2c_oligodendrocyte_migration_120hr: Leibniz Research Institute for Environmental Medicine (IUF) 120-hour Neural Progenitor Cell Migration Assay for Oligodendrocyte Migration (NPC2c) (AID 2284297);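 note: O4-positive oligodendrocyte migration distance divided by radial glia migration distance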
# In short: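 hNPC spheres (GW 16-19 cortex), PDL/laminin, DMEM/F12 3:1 + 1% N2, 37C. Dosing day 0–5, half feed day 3, DMSO ≤0.1%. Fixed 120 h; O4 ICC + Hoechst, HCI. Readout: mean oligodendrocyte distance from sphere edge / radial glia distance.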
# [2] = IUF_NPC2a_radial_glia_migration_120hr: Leibniz Research Institute for Environmental Medicine (IUF) 120-hour Neural Progenitor Cell Migration Assay for Radial Glia Migration (NPC2a) (AID 2284298)
# In short: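 Hoechst-stained nuclei imaged at 120 h; algorithm maps sphere core by densest nuclei, sets migration edge at density threshold, gives radial glia migration distance (um) per well vs DMSO. hNPC spheres (0.3 mm), PDL/laminin, DMEM/F12 3:1 + 1% N2.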
# [3] = IUF_NPC2a_radial_glia_migration_72hr: Leibniz Research Institute for Environmental Medicine (IUF) 72-hour Neural Progenitor Cell Migration Assay for Radial Glia Migration (NPC2a) (AID 2284299)
# In short: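 Spheres of human primary neural progenitors migrate on poly-D-lysine/laminin under compound exposure at 37C, 5% CO2. The 72 h radial glia migration distance comes from brightfield images, measured manually.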
# [4] = IUF_NPC2b_neuronal_migration_120hr: Leibniz Research Institute for Environmental Medicine (IUF) 120-hour Neural Progenitor Cell Migration Assay for Neuron Migration (NPC2b) (AID 2284300)
# In short: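 hNPC spheres, PDL/laminin, DMEM:F12 3:1 + 1% N2, 37C/5% CO2; 7 concentrations + solvent control (DMSO ≤0.1%), 5 d exposure, half-feed day 3. Fix 120 h, TUBB3 ICC, HCI: mean neuron migration distance ÷ glia distance.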
# [5] = IUF_NPC3_neuronal_differentiation_120hr: Leibniz Research Institute for Environmental Medicine (IUF) 120-hour Neuronal Differentiation Assay (NPC3) (AID 2284301)
# In short: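 Neuronal differentiation of primary human neural progenitors measured by high-content imaging: percent TUBB3+ of Hoechst+ nuclei within migrated area at 120 h, seven-point serial dilution plus solvent control, gain or loss relative to DMSO.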
# [6] = IUF_NPC4_neurite_length_120hr: Leibniz Research Institute for Environmental Medicine (IUF) 120-hour Neuronal Morphology Assay for Neurite Length (NPC4) (AID 2284302)
# In short: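 Neurons from differentiating human fetal neural progenitor spheres are scored for average neurite length after five days of compound exposure. Fitting uses DMSO as negative control.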
# [7] = IUF_NPC5_oligodendrocyte_differentiation_120hr: Leibniz Research Institute for Environmental Medicine (IUF) 120-hour Oligodendrocyte Differentiation Assay (NPC5) (AID 2284304; active = hit-call score of the fitted dose curve at least 0.9, where 1 is the maximum;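 note: primary human fetal neural progenitor spheres plated to migrate and differentiate; share of O4-positive cells among Hoechst nuclei found by CNN image analysis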)
# In short: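 hNPC spheres, fetal cortex GW 16-19; PDL/laminin, DMEM:F12 3:1 + 1% N2, 37C/5% CO2; 7 concentrations + solvent control, 5 d exposure, half-change day 3. Readout: %O4+ of Hoechst+ nuclei in migration area, CNN classification; DMSO baseline.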
# [8] = BSK_MyoF_SRB: Viability Assessment in the BioMAP Diversity Plus: MyoF Assay (AID 2284267); conditions: primary human lung fibroblasts;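 note: total protein by SRB absorbance in parallel cultures as cytotoxicity measure; cells assessed 24 h after compound addition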
# In short: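 In this viability endpoint, fibroblasts from human lung are treated for 24 h, TCA-fixed, SRB-stained (0.1%) and read at 560 nm. Gain of signal relative to DMSO defines activity.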
# [9] = read-out: Matrix Metallopeptidase 1 (MMP1), MMP1 (gene 4312); test: BSK_MyoF_MMP1: BioMAP Diversity Plus: MyoF Assay for Matrix Metallopeptidase 1 (MMP1) Biomarker Activity (AID 2284268); conditions: primary human lung fibroblasts
# In short: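 Cells: human lung fibroblasts. Exposure: 24 h chemical dosing. Detection: ELISA for MMP1. Analysis: upward fitting against DMSO negative control.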
# [10] = read-out: TIMP metallopeptidase inhibitor 1 (TIMP1), TIMP1 (gene 7076); test: BSK_MyoF_TIMP1: BioMAP Diversity Plus: MyoF Assay for TIMP metallopeptidase inhibitor 1 (TIMP1) Biomarker Activity (AID 2284269); conditions: primary human lung fibroblasts
# Procedure: BSK_MyoF is a cell-based, multiplexed-readout assay that uses lung fibroblasts, […], with measurements taken at 24 hours after chemical dosing in a microplate: 96-well plate.BSK_MyoF_TIMP1 is an assay component measured in the BSK_MyoF assay. It measures TIMP-1 antibody related to regulation of gene expression using ELISA technology.Data from the assay component BSK_MyoF_TIMP1 was analyzed at the endpoint, BSK_MyoF_TIMP1, in the positive analysis fitting direction relative to DMSO as the negative control and baseline of activity. Using a type of binding reporter, gain or loss-of-signal activity can be used to understand protein changes. […]
# The levels of cell surface (or secreted, indicated by the prefix "s") biomarker endpoints were measured by ELISA. Overt cytotoxicity to cells in confluent adherent cultures (all systems other than the BT system) was assessed by measuring total protein levels using sulforhodamine B (SRB) staining in parallel cultures at the time of biomarker measurements, indicated as SRB endpoints. For proliferation assays for adherent cell types, individual cell types are cultured at sub-confluence and relative cell numbers quantified by SRB staining at time points optimized for each system (48 h: 3C and CASM3C systems; 72 h: BT and HDF3CGF systems; 96 h: SAg system). […] Plates were read after 6 h.
smiles,measurement,setting,value
CC(C)(C)c1ccc(CSc2cnn(C(C)(C)C)c(=O)c2Cl)cc1,outcome,[1],inactive
same,AC50,[2],3.31 µM (active)
same,outcome,[3],inactive
same,outcome,[4],inactive
same,outcome,[5],inactive
same,outcome,[6],inactive
same,AC50,[7],0.0866 µM (active)
N#Cc1nn(-c2c(Cl)cc(C(F)(F)F)cc2Cl)c(N)c1S(=O)C(F)(F)F (centres undefined),outcome,[1],inactive
same,AC50,[2],18.8 µM (active)
same,outcome,[3],inactive
same,outcome,[4],inactive
same,outcome,[5],inactive
same,AC50,[6],13.5 µM (active)
same,AC50,[7],1.99 µM (active)
COc1cnc(OC)n2nc(NS(=O)(=O)c3c(OCC(F)F)cccc3C(F)(F)F)nc12,outcome,[8],inactive
same,outcome,[9],inactive
same,outcome,[10],inactive
CO/C=C(/C(=O)OC)c1ccccc1Oc1cc(Oc2ccccc2C#N)ncn1,outcome,[1],inactive
same,outcome,[2],inactive
same,outcome,[3],inactive
same,outcome,[4],inactive
same,outcome,[5],inactive
same,outcome,[6],inactive
same,outcome,[7],inactive
Cc1ccc(-c2c(Cl)nc(C#N)n2S(=O)(=O)N(C)C)cc1,AC50,[1],23.9 µM (active)
same,AC50,[2],33.6 µM (active)
same,AC50,[3],25.9 µM (active)
same,AC50,[4],30.8 µM (active)
same,AC50,[5],31.3 µM (active)
same,AC50,[6],12.5 µM (active)
same,AC50,[7],33.9 µM (active)
CCCCOC(=O)c1ccccc1C(=O)OCCCC,outcome,[1],inactive
same,outcome,[2],inactive
same,outcome,[3],inactive
same,outcome,[4],inactive
same,outcome,[5],inactive
same,outcome,[6],inactive
CCOc1cc(Oc2ccc(C(F)(F)F)cc2Cl)ccc1[N+](=O)[O-],outcome,[1],inactive
same,outcome,[2],inactive
same,outcome,[3],inactive
same,outcome,[4],inactive
same,outcome,[5],inactive
same,outcome,[6],inactive
same,AC50,[7],5.26 µM (active)
C=CC1(C)OC(=O)N(c2cc(Cl)cc(Cl)c2)C1=O (centres undefined),outcome,[1],inactive
same,outcome,[2],inactive
same,outcome,[3],inactive
same,outcome,[4],inactive
same,outcome,[5],inactive
same,outcome,[6],inactive
same,outcome,[7],inactive
COC(=O)N(OC)c1ccccc1COc1ccn(-c2ccc(Cl)cc2)n1,outcome,[1],inactive
same,AC50,[2],3.18 µM (active)
same,AC50,[3],3.44 µM (active)
same,outcome,[4],inactive
same,AC50,[5],0.0497 µM (active)
same,AC50,[6],0.328 µM (active)
same,AC50,[7],2.16 µM (active)
CN(C)C(=S)SSC(=S)N(C)C,AC50,[1],28.1 µM (active)
same,AC50,[2],47.3 µM (active)
same,AC50,[3],11.4 µM (active)
same,AC50,[4],58.7 µM (active)
same,AC50,[5],13.5 µM (active)
same,AC50,[6],17.7 µM (active)
same,AC50,[7],26 µM (active)
CCCCC(CC)COC(=O)c1ccccc1C(=O)OCC(CC)CCCC (centres undefined),outcome,[1],inactive
same,outcome,[2],inactive
same,outcome,[3],inactive
same,outcome,[4],inactive
same,outcome,[5],inactive
same,outcome,[6],inactive
same,outcome,[7],inactive
CCOC(=O)CC(SP(=S)(OC)OC)C(=O)OCC (centres undefined),outcome,[1],inactive
same,outcome,[2],inactive
same,outcome,[3],inactive
same,outcome,[4],inactive
same,outcome,[5],inactive
same,outcome,[6],inactive
COP(N)(=O)SC (centres undefined),outcome,[1],inactive
same,outcome,[2],inactive
same,outcome,[3],inactive
same,outcome,[4],inactive
same,outcome,[5],inactive
same,outcome,[6],inactive
same,outcome,[7],inactive
CNC(=O)ON=CC(C)(C)SC,outcome,[1],inactive
same,outcome,[2],inactive
same,outcome,[3],inactive
same,outcome,[4],inactive
same,outcome,[5],inactive
same,outcome,[6],inactive
same,outcome,[7],inactive
COP(=S)(OC)Oc1nc(Cl)c(Cl)cc1Cl,outcome,[1],inactive
same,outcome,[2],inactive
same,outcome,[3],inactive
same,outcome,[4],inactive
same,outcome,[5],inactive
same,outcome,[6],inactive
same,outcome,[7],inactive
